# According to the supplement of paper PMC11624193, “Coupling cellular drug-target engagement to downstream pharmacology with CeTEAM” (Nature Communications, 2024):
# Structures can show the parent of a compound that is named as a salt. ± gives the standard deviation of the averaged measurements.
# Target: PARP1 L713F-nLuc biosensor (HCT116) (UniProt P09874)
# Assay: PARP1 L713F-nLuc/akaLuc ratio relative to DMSO control (biosensor stabilization) (fold change); higher = more PARP1 biosensor stabilization (target engagement / stabilizer), active = hit call of the paper
# Settings: stock concentration (mM; final µM = stock mM x 1): 10; 24 h;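 active = log2 fold change beyond 2 SD from the library mean after excluding viability outliers; inactive = within 2 SD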
# PARP1 L713F-nLuc biosensor (HCT116), sequence (P09874 whole entry L713F, looked up): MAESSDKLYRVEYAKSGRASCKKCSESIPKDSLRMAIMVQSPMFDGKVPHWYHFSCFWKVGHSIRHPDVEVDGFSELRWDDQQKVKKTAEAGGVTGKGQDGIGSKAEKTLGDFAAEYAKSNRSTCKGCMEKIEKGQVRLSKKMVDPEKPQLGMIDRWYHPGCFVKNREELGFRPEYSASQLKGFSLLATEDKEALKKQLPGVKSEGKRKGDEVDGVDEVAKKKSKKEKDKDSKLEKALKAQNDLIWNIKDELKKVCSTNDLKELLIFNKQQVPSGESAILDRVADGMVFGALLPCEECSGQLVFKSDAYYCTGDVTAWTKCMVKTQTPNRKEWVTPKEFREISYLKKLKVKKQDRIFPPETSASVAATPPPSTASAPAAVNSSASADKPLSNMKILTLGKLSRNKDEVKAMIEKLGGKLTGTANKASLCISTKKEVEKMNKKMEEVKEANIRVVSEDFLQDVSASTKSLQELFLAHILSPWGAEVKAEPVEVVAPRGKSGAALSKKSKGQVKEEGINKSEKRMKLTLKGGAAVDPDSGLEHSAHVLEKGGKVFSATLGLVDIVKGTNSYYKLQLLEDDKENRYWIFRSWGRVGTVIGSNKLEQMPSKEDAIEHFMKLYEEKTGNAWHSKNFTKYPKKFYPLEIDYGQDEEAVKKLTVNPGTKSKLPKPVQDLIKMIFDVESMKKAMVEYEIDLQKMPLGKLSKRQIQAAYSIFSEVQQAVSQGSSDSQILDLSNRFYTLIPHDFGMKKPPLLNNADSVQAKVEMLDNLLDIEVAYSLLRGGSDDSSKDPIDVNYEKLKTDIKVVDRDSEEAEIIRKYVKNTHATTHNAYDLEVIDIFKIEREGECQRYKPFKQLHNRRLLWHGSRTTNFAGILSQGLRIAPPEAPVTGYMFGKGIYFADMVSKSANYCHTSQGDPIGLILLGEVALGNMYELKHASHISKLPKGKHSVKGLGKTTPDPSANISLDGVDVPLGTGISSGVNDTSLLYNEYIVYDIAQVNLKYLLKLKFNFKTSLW
row,SMILES,PARP1 L713F-nLuc/akaLuc ratio
1,O=c1ncn2nc(Sc3ccc(F)cc3F)ccc2c1-c1c(Cl)cccc1Cl,0.808 (inactive)
2,O=C(O)CCNc1cc(N2CCc3ccccc3CC2)nc(-c2ccccn2)n1,0.92 (inactive)
3,COc1cc2ncnc(Nc3cccc(Cl)c3F)c2cc1OC(=O)N1CCN(C)C[C@H]1C,1.31 (inactive)
4,N#CC[C@H](C1CCCC1)n1cc(-c2ncnc3[nH]ccc23)cn1 [Ruxolitinib],0.544 (inactive)
5,O=C(/C=C\n1cnc(-c2cc(C(F)(F)F)cc(C(F)(F)F)c2)n1)NNc1cnccn1 [Selinexor (KPT-330)],0.434 (inactive)
6,COc1cc(Nc2ncc3c(n2)-c2ccc(Cl)cc2C(c2c(F)cccc2OC)=NC3)ccc1C(=O)O [Alisertib (MLN8237)],1.12 (inactive)
7,CC(C)c1c(C(=O)Nc2ccccc2)c(-c2ccccc2)c(-c2ccc(F)cc2)n1CC[C@@H](O)C[C@@H](O)CC(=O)O [Atorvastatin Calcium],0.363 (inactive)
8,C/C(=N\NC(=O)c1cccc(S(=O)(=O)N2CCN(C)CC2)c1)c1cc(Cl)ccc1O [Seclidemstat],0.552 (inactive)
9,O=C(CC[C@H](NC(=O)OCc1ccccc1)C(=O)O)NCCCC[C@H](NC(=O)OCc1ccccc1)C(=O)Nc1ccccc1,1.06 (inactive)
10,C[C@H]1CCCN1Cc1nc2cc(NC(=O)c3ccc4c(cnn4C)c3)ccc2[nH]1,0.788 (inactive)
11,CC1Oc2cc(cnc2N)-c2c(nn(C)c2C#N)CN(C)C(=O)c2ccc(F)cc21 (centres undefined),1.13 (inactive)
12,O=C(NO)c1ccc(CN2CCCc3cc(Cl)ccc32)cc1,1.01 (inactive)
13,O=C(c1cc(Cc2n[nH]c(=O)c3ccccc23)ccc1F)N1CCn2nc(C(F)(F)F)nc2C1 [Fluzoparib],3.72 (active)
14,CC(C)=CCC/C(C)=C/Cc1c(O)c(CC=C(C)C)c2c(c1O)C(=O)C1=C[C@@H]3C[C@H]4C(C)(C)O[C@@](C/C=C(/C)C(=O)O)(C3=O)[C@@]14O2 [Gambogenic acid],1.04 (inactive)
15,CNS(=O)(=O)Nc1nccc(Cc2c(C)c3ccc(Oc4ncccn4)cc3oc2=O)c1F,0.435 (inactive)
16,O=[N+]([O-])c1cc(Nc2ccc3nonc3c2[N+](=O)[O-])ccc1Cl,1.28 (inactive)
17,CC1(C)NC(=O)N(c2ccc([N+](=O)[O-])c(C(F)(F)F)c2)C1=O [Nilutamide],0.772 (inactive)
18,CCCCCCCCCCCCC/C=C/[C@@H](O)[C@@H](N)CO [D-erythro-Sphingosine],1.21 (inactive)
19,O=C(COc1cccc2c(=O)[nH]ccc12)c1ccccc1,1.08 (inactive)
20,O=C(Nc1c[nH]nc1-c1nc2ccc(CN3CCOCC3)cc2[nH]1)NC1CC1,2.07 ± 0.91

row,SMILES,PARP1 L713F-nLuc/akaLuc ratio
1,CC1(N)CCN(c2cnc(-c3cccc(Cl)c3Cl)c(N)n2)CC1 [SHP099 dihydrochloride],0.78 (inactive)
2,O=C(O)CC1CC(c2ccccc2)=NO1 (centres undefined),1.72 (inactive)
3,O=C(c1ccc(OCCN2CCCCC2)cc1)c1c(-c2ccc(O)cc2)sc2cc(O)ccc12 [Raloxifene HCl],0.932 (inactive)
4,COc1cc(CCc2cc(NC(=O)c3ccc(N4CC(C)NC(C)C4)cc3)n[nH]2)cc(OC)c1 (centres undefined),0.745 (inactive)
5,CONC(=O)c1ccccc1Nc1cc(Nc2cc(C)nn2C(C)C)ncc1Cl,0.987 (inactive)
6,CC(C)[C@@](C)(O)[C@@H]1CN(c2nc(-c3[nH]nc4ncccc34)c(F)cc2Cl)CCN1,0.823 (inactive)
7,O=c1cc(O)cc(/C=C/c2ccc(O)c(O)c2)o1 [Hispidin],1.19 (inactive)
8,CCCCCOC(=O)Nc1nc(=O)n([C@@H]2O[C@H](C)[C@@H](O)[C@H]2O)cc1F [Capecitabine],0.759 (inactive)
9,CNCc1ccc(-c2[nH]c3cc(F)cc4c3c2CCNC4=O)cc1 [Rucaparib (Camsylate)],6.55 (active)
10,N#CC[C@H](C1CCCC1)n1cc(-c2ncnc3[nH]ccc23)cn1 [Ruxolitinib (phosphate)],0.575 (inactive)
11,Cc1nc(Nc2n[nH]c3c2CN(C(=O)N[C@H](CN(C)C)c2ccccc2)C3(C)C)c2sccc2n1,5.51 (active)
12,N#CCNC(=O)c1ccc(-c2ccnc(Nc3ccc(N4CCOCC4)cc3)n2)cc1 [Momelotinib],0.661 (inactive)
13,N=C(NC(=N)N1CCCC1)Nc1ccc(OC(F)(F)F)cc1,1.01 (inactive)
14,Cc1cc(Nc2nc(N[C@@H](C)c3ncc(F)cn3)ncc2Cl)[nH]n1,0.882 (inactive)
15,CCS(=O)(=O)N1CCN(c2ccc(Nc3ncc(C(N)=O)c(NC4CC4)n3)cc2)CC1 [Cerdulatinib (hydrochloride)],1.06 (inactive)
16,C[C@H](Nc1cc(-c2cnn(C)c2)cc(Nc2cnccn2)n1)c1ccc(F)cc1 [Ilginatinib],0.485 (inactive)
17,COc1cc2c(NC3CCN(C)CC3)nc(N3CCCN(C)CC3)nc2cc1OCCOCCN(C)C,1.43 (inactive)
18,CCOC(=O)CCNc1cc(N2CCc3ccccc3CC2)nc(-c2ccccn2)n1 [GSK-J4 (hydrochloride)],1.45 (inactive)
19,CCN(CC)c1ccc(C=NNC(=O)c2ccncc2)c(O)c1,0.543 (inactive)
